Assay in all cases: DAPPL (digital affinity profiling via proximity ligation, sequencing); 10 mM Tris-HCl pH 7.5, 50 mM NaCl, 1 mM DTT, 4% glycerol, room temperature, 30 min; GST-TFs on glutathione beads, 16-mer random dsDNA library, 0.1% formaldehyde crosslink after washing; high values mean tight binding
Details in all cases: protein: recombinant; tags: N-terminal GST; dsDNA, one strand shown

One assay concerns the target T1, ELK1 (Homo sapiens, UniProt P19419 1-428).
T1 sequence: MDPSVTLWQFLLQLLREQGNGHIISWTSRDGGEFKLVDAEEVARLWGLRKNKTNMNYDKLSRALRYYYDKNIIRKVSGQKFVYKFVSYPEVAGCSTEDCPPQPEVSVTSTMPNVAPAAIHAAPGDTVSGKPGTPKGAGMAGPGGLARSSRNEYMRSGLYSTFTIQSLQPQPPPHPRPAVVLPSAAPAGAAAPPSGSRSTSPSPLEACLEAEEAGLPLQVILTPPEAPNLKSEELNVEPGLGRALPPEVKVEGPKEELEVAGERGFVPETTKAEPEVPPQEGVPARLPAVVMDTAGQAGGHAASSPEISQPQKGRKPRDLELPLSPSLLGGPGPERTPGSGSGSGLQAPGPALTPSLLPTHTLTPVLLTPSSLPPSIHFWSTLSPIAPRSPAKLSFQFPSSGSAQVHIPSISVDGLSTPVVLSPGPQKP
The method in brief:
(§1)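 GST fusions of human transcription factors were expressed in yeast and captured with glutathione beads. Once given DNA barcodes and pooled alongside a tag-only sample, they were incubated for 30 min at room temperature with 200 nmole of a random double-stranded 16-mer DNA library in Tris/NaCl/DTT/glycerol buffer, then washed, crosslinked (0.1% formaldehyde), proximity-ligated, PCR-amplified and sequenced on an Illumina NextSeq500. The binding signal of each hexamer is its read frequency for a factor divided by its frequency for the tag-only sample.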

The next assay deals with T2, GABPA (Homo sapiens, UniProt Q06546 1-454).
T2 sequence: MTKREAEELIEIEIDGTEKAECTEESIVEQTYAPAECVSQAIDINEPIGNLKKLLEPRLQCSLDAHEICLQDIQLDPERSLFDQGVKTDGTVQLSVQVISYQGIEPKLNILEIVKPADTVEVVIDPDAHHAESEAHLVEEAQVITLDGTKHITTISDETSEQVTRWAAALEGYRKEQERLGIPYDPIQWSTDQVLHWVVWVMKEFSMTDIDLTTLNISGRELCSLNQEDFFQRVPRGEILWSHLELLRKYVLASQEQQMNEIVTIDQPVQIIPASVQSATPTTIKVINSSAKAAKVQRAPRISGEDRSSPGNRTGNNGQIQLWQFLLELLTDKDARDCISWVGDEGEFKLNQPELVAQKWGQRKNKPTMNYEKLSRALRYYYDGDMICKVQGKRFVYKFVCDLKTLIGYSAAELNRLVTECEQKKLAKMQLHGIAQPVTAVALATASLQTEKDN
The method in brief: as §1

The target in the next assay is T3, ERG (Homo sapiens, UniProt P11308 1-479).
T3 sequence: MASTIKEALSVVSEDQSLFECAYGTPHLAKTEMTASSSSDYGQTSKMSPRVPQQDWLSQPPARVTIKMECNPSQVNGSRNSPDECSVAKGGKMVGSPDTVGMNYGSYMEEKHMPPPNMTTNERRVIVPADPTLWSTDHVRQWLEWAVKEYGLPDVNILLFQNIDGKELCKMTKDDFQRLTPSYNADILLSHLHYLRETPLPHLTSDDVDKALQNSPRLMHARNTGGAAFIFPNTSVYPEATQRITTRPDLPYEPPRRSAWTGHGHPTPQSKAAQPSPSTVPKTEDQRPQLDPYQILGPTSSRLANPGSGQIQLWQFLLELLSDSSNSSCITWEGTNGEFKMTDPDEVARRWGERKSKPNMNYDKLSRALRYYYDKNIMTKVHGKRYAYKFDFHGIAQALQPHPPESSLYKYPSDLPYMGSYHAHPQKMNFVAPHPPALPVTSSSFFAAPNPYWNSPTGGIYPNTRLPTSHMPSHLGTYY
The method in brief:
as §1

The target in the next assay is ELF1 (Homo sapiens, UniProt P32519 1-619). The procedure, abridged:
as §1

The target in another assay is T4, EHF (Homo sapiens, UniProt Q9NZC4 1-300).
T4 sequence: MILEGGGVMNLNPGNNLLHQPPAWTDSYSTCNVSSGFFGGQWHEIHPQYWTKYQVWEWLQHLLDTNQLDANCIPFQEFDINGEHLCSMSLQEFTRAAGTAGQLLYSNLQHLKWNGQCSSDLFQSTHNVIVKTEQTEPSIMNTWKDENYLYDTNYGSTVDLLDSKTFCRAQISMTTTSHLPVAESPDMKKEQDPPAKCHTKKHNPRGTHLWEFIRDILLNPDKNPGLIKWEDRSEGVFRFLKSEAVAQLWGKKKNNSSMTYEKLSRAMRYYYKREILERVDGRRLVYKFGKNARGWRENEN
The method in brief:
as §1

The target of a further assay is SPIB (Homo sapiens, UniProt Q01892 1-262). The procedure, abridged:
as §1

Another assay has as its target T5, FEV (Homo sapiens, UniProt Q99581 1-238).
T5 sequence: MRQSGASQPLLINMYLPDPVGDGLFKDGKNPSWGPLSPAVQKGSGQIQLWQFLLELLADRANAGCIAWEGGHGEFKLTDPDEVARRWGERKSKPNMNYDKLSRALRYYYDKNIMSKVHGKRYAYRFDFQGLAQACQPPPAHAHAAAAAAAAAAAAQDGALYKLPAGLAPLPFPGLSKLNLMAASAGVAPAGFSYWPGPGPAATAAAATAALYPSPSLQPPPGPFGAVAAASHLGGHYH
The method in brief:
as §1

A further assay deals with ETV5 (Homo sapiens, UniProt P41161 1-510). The method in brief: as §1
Another assay deals with ELF4 (Homo sapiens, UniProt Q99607 1-663). The procedure, abridged: as §1
The target in a further assay is T6, ELK4 (Homo sapiens, UniProt P28324-2 1-405).
T6 sequence: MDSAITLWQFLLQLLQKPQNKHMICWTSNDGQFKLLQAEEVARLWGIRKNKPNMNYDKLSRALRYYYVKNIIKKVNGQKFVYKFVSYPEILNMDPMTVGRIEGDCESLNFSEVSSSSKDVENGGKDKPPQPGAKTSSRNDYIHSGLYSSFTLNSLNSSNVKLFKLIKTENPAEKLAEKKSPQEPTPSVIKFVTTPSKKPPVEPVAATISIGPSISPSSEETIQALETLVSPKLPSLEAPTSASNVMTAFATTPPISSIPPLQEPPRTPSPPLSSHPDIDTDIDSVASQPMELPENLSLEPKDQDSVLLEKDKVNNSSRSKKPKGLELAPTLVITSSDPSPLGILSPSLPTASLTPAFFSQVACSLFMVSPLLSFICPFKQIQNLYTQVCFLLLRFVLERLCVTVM
The procedure, abridged: as §1

A further assay has as its target T7, ELF3 (Homo sapiens, UniProt P78545 1-371).
T7 sequence: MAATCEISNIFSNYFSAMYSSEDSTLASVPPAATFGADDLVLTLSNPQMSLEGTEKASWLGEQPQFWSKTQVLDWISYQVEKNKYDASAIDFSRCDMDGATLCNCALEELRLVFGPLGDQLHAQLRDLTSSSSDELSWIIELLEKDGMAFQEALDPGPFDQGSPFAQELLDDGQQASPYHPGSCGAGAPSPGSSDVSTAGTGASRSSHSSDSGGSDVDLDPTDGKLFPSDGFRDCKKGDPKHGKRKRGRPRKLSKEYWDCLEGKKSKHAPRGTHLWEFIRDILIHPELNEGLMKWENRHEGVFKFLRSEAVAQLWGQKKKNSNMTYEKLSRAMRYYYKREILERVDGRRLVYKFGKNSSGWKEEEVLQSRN
The procedure, abridged: as §1

The target of another assay is ETV1 (Homo sapiens, UniProt P50549 1-477). The method in brief:
as §1

Another assay concerns the target T8, ERF (Homo sapiens, UniProt P50548 1-548).
T8 sequence: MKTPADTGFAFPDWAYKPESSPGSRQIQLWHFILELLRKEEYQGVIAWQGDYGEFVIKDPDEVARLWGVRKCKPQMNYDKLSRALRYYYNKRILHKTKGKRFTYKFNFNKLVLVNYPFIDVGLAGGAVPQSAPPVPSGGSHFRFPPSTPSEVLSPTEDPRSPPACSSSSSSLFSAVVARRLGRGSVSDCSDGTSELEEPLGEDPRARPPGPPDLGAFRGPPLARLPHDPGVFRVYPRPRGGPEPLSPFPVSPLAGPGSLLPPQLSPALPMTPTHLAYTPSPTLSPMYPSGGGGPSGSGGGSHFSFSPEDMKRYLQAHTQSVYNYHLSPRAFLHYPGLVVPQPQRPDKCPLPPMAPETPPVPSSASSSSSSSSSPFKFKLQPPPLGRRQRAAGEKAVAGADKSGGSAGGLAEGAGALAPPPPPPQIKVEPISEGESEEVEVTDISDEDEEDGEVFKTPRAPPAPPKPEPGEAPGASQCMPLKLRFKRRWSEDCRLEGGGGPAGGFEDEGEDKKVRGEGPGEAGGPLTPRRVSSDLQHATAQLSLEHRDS
The procedure, abridged:
as §1

For the next assay, the target named is T9, ETV3L (Homo sapiens, UniProt Q6ZN32 1-361).
T9 sequence: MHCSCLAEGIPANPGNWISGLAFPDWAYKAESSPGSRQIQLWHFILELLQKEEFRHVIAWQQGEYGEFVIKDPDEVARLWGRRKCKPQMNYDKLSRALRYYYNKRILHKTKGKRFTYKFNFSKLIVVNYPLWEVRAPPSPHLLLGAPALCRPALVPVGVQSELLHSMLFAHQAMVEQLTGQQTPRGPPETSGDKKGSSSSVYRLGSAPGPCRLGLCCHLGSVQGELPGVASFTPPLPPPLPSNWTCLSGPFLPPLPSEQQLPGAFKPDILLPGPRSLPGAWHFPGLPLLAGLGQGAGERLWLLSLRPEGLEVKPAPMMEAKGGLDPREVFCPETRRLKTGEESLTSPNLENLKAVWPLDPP
The method in brief: as §1

A further assay concerns the target T10, ETS2 (Homo sapiens, UniProt P15036 1-469).
T10 sequence: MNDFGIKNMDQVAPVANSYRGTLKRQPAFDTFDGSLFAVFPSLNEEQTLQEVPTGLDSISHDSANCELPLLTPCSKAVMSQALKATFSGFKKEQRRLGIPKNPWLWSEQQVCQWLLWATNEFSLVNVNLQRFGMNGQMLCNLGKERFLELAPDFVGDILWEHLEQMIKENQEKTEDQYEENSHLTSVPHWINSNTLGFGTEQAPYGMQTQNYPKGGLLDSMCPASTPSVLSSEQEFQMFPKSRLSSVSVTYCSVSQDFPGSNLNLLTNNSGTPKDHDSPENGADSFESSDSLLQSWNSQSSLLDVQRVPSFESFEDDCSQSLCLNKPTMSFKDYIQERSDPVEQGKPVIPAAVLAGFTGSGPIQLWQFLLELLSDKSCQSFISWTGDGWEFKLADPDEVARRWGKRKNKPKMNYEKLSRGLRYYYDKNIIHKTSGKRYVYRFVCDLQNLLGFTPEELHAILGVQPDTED
The procedure, abridged:
as §1

For another assay, the target named is T11, ETV7 (Homo sapiens, UniProt Q9Y603 1-341).
T11 sequence: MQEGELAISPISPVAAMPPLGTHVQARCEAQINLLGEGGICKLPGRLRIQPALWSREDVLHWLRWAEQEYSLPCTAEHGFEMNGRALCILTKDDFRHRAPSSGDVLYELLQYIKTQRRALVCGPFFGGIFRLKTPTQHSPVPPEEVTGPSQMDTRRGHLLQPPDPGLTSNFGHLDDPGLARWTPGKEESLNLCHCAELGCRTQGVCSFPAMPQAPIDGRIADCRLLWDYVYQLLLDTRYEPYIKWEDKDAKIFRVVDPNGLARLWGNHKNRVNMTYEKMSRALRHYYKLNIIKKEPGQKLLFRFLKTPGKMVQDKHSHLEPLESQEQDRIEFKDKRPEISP
The procedure, abridged:
as §1

The next assay has as its target T12, ETV3 (Homo sapiens, UniProt P41162-2 1-143).
T12 sequence: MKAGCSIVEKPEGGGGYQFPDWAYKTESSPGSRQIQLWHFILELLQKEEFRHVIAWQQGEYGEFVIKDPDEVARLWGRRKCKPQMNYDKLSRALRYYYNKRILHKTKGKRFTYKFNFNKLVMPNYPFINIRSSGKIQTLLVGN
The method in brief:
as §1

The target of another assay is ETV6 (Homo sapiens, UniProt P41212 1-452). The procedure, abridged:
as §1

ETV1, sequence (P50549 whole entry): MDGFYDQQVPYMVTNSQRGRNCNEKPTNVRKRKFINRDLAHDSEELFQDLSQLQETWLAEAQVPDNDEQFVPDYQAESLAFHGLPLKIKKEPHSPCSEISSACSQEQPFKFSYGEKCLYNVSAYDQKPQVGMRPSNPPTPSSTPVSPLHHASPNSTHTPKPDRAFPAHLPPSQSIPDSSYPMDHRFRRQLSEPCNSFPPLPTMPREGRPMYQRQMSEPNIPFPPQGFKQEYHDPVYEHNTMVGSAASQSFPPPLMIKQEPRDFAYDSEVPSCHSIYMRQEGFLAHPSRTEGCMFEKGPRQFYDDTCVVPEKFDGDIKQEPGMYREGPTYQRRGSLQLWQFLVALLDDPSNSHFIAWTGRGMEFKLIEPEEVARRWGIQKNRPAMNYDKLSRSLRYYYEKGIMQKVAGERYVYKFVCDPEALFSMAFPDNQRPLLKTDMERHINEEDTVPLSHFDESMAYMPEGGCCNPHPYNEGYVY
ELF1, sequence (P32519 whole entry): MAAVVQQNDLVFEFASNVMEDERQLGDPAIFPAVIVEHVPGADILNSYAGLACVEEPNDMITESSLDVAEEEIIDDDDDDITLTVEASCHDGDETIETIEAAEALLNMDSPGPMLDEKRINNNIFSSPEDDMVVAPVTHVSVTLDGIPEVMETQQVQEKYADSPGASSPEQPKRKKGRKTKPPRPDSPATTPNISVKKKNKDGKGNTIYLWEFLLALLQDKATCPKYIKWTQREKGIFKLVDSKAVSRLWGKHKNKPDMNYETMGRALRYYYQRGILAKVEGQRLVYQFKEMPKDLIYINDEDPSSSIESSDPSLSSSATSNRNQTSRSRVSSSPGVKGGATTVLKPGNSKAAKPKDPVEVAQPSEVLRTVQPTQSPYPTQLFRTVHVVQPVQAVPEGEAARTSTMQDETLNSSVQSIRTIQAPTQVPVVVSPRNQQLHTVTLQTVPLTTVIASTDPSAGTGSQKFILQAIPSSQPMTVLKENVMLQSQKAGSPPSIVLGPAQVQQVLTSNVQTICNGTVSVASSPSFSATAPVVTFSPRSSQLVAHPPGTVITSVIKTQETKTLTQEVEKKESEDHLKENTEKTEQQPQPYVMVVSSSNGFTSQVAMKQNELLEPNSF
SPIB, sequence (Q01892 whole entry): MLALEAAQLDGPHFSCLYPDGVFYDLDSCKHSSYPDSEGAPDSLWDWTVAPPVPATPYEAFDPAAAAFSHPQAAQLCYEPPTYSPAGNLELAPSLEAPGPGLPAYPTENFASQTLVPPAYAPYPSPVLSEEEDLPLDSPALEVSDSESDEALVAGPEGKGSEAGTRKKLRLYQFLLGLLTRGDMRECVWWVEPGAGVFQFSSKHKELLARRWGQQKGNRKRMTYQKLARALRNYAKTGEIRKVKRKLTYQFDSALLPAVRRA
ELF4, sequence (Q99607 whole entry): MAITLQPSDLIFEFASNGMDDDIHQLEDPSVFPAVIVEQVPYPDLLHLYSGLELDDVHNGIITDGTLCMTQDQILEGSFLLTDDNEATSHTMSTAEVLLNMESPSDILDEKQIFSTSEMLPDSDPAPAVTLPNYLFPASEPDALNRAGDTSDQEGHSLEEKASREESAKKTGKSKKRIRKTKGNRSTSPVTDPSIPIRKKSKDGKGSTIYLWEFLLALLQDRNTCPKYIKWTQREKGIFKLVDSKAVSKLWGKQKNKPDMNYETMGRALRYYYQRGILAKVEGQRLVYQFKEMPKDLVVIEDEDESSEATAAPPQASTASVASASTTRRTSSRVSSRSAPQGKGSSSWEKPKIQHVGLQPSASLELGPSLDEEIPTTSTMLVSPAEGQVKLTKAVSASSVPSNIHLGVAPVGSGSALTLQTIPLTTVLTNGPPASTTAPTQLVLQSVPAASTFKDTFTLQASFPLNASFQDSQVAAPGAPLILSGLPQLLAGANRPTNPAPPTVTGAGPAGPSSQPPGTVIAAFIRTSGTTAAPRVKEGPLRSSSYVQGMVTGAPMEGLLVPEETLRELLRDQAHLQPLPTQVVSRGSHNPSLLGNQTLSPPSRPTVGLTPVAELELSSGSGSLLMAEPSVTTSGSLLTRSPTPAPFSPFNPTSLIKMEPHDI
ETV6, sequence (P41212 whole entry): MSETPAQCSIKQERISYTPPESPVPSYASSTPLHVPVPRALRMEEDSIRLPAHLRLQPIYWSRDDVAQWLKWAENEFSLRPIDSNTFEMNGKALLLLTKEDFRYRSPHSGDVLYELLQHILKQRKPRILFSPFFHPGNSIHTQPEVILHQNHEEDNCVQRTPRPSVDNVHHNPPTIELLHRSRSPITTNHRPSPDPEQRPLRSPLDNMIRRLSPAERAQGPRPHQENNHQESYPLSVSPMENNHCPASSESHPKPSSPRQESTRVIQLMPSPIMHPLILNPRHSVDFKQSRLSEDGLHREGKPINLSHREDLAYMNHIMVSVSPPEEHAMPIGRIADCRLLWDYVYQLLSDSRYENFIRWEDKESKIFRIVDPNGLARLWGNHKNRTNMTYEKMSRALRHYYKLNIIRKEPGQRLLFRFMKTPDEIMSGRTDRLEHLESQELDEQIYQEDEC
ETV5, sequence (P41161 whole entry): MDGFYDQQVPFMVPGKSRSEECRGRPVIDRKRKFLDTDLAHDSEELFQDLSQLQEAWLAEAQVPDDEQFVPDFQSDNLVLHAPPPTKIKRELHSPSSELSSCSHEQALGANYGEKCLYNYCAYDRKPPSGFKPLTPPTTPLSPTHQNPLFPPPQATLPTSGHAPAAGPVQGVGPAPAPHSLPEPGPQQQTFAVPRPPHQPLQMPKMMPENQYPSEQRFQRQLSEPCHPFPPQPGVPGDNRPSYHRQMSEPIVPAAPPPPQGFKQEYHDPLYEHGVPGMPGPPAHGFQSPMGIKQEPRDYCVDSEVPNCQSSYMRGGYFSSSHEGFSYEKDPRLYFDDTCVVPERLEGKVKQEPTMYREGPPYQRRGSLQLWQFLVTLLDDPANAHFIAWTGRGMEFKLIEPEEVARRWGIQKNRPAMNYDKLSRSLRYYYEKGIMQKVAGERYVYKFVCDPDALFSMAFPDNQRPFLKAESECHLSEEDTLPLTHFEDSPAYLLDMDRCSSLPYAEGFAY

Turning to GGCTAC, the binding signal in the assay with ELK1 was 1.12 fold enrichment (6-mer frequency, TF over GST control); with GABPA it was 1.18 fold enrichment (6-mer frequency, TF over GST control); with ERG it was 1.09 fold enrichment (6-mer frequency, TF over GST control); with ELF1, 1.26 fold enrichment (6-mer frequency, TF over GST control); with EHF, 1.07 fold enrichment (6-mer frequency, TF over GST control); in the assay with SPIB, 1.16 fold enrichment (6-mer frequency, TF over GST control). The binding signal was 1.1 fold enrichment (6-mer frequency, TF over GST control) in the assay with FEV; 1.22 fold enrichment (6-mer frequency, TF over GST control) with ETV5; 1.17 fold enrichment (6-mer frequency, TF over GST control) in the assay with ELF4; 1.1 fold enrichment (6-mer frequency, TF over GST control) with ELK4; 1.18 fold enrichment (6-mer frequency, TF over GST control) with ELF3; 1.12 fold enrichment (6-mer frequency, TF over GST control) in the assay with ETV1. Also, the binding signal with ERF was 1.12 fold enrichment (6-mer frequency, TF over GST control); in the assay with ETV3L, 1.16 fold enrichment (6-mer frequency, TF over GST control); with ETS2, 1.2 fold enrichment (6-mer frequency, TF over GST control); with ETV7, 1.26 fold enrichment (6-mer frequency, TF over GST control); in the assay with ETV3 it was 1.07 fold enrichment (6-mer frequency, TF over GST control); with ETV6, 1.2 fold enrichment (6-mer frequency, TF over GST control).

The values above are taken from paper PMC7862700, “An all-to-all approach to the identification of sequence-specific readers for epigenetic DNA modifications on cytosine”.
